Holding throughout (details): modulator concentration 10 µM
Assay [1] deals with RAW-Dual (murine macrophage reporter line). Briefly: NF-kB reporter (SEAP) activity fold change vs agonist alone; higher = enhanced NF-kB activity. A digest of the protocol:
(§1)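 RAW-Dual murine macrophage reporter cells were plated at 50 000 per well in 384-well plates, pin-transferred compound to 10 μM final, and pre-incubated for 1 hour at 37 °C before a PRR agonist was added and the cells incubated overnight. NF-κB activity was read from supernatant SEAP with QUANTI-Blue at 620 nm absorbance, and IRF activity from Lucia luciferase with QUANTI-Luc by luminescence. Each signal was expressed as fold change by dividing by the mean agonist-only control on the same plate. Two replicate plates were averaged, with errors obtained by propagation.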

Assay [2] has the same test system. In words: IRF reporter (Lucia luciferase) activity fold change vs agonist alone; higher = enhanced IRF activity. In outline:
as §1

Assay [3] has the same test system. In words: viability score (confluency relative to resting cells, overnight) (fraction); higher = more viable, active = viable (0.7 or more). A digest of the protocol:
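Two confluency masks, generated with IncuCyte software over all imaged wells, were applied to IncuCyte images of RAW-Dual macrophages. The cells, in 384-well plates, had been exposed overnight to 10 μM final compound. The viability score is confluency as a fraction of resting cells, and a compound met the cutoff only with both masks above 70% of resting cells.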

Setting [4] is: agonist: CpG ODN 1826 0.5 ug/mL.

± gives the standard deviation.

Turning to `CCOC(=O)N(CC(=O)OC)CP(=O)(O)C(Cc1ccccc1)C(=O)O` (stereo not drawn), the NF-kB reporter in assay [1] (setting [4]) was found to be 0.988 ± 0.058; in assay [1] (agonist: LPS 0.1 ug/mL), 1.02 ± 0.07; in assay [1] (agonist: MPLA […]), 0.969 ± 0.069. Further, the figures for the IRF reporter in assay [2] (agonist: 3'3'-cGAMP 10 ug/mL), in assay [2] (agonist: LPS 0.1 ug/mL) and in assay [2] (agonist: MPLA […]) were 1.03 ± 0.045, 1.41 ± 0.21 and 1.07 ± 0.095, respectively. In assay [3], the viability score is 1 (active).
Take `CCC(C(=O)N1CCC2(CC1)CC2(F)F)c1ccccc1` (stereo not drawn): the NF-kB reporter in assay [1] (setting [4]) was found to be 1.08 ± 0.069; in assay [1] (agonist: LPS 0.1 ug/mL), 1.08 ± 0.098; in assay [1] (agonist: MPLA […]), 1.62 ± 0.45. Besides, the IRF reporter turned out to be 1.06 ± 0.048 in assay [2] (agonist: 3'3'-cGAMP 10 ug/mL), 1.19 ± 0.24 in assay [2] (agonist: LPS 0.1 ug/mL) and 1.36 ± 0.33 in assay [2] (agonist: MPLA […]). Besides, in assay [3], the viability score was 0.911 (active).
For `O=C(Nc1nccs1)c1ccc2c(c1)C(=O)N(CC1CCCO1)C2=O` (stereo not drawn), the results for the NF-kB reporter in assay [1] (setting [4]), in assay [1] (agonist: LPS 0.1 ug/mL) and in assay [1] (agonist: MPLA […]) were 1.12 ± 0.11, 0.919 ± 0.088 and 0.975 ± 0.028, respectively. Also, the IRF reporter turned out to be 0.997 ± 0.037 in assay [2] (agonist: 3'3'-cGAMP 10 ug/mL), 1.04 ± 0.054 in assay [2] (agonist: LPS 0.1 ug/mL) and 1.14 ± 0.13 in assay [2] (agonist: MPLA […]). In addition, the viability score in assay [3] is 0.997 (active).
Consider `CCOc1ccc2nc(N(CCCN(C)C)C(=O)c3ccc(Br)s3)sc2c1.Cl`, for which the NF-kB reporter in assay [1] (setting [4]) turned out to be 0.164 ± 0.014; in assay [1] (agonist: LPS 0.1 ug/mL), 0.836 ± 0.076; in assay [1] (agonist: MPLA […]), 0.855 ± 0.13. The IRF reporter in assay [2] (agonist: 3'3'-cGAMP 10 ug/mL) stood at 0.406 ± 0.1; in assay [2] (agonist: LPS 0.1 ug/mL), 1.14 ± 0.071; in assay [2] (agonist: MPLA […]) it was 0.533 ± 0.083. The viability score in assay [3] is 0.0434 (inactive).
In the case of `COC(=O)C1=CN(CC2CCCO2)C=C(C(=O)OC)C1c1cccc(OC)c1` (stereo not drawn), the NF-kB reporter in assay [1] (setting [4]) was determined as 1.36 ± 0.25; in assay [1] (agonist: LPS 0.1 ug/mL), 0.859 ± 0.065; in assay [1] (agonist: MPLA […]) it was 1.29 ± 0.13. Further, the IRF reporter in assay [2] (agonist: 3'3'-cGAMP 10 ug/mL) came to 0.943 ± 0.034; in assay [2] (agonist: LPS 0.1 ug/mL), 0.947 ± 0.045; in assay [2] (agonist: MPLA […]), 0.879 ± 0.13. For the same compound, in assay [3], the viability score was 0.994 (active).
Take `O=C(NCC1(O)CCc2ccccc2C1)c1cccc(C(F)(F)F)c1` (stereo not drawn): the results for the NF-kB reporter in assay [1] (setting [4]), in assay [1] (agonist: LPS 0.1 ug/mL) and in assay [1] (agonist: MPLA […]) were 0.848 ± 0.041, 0.939 ± 0.1 and 0.957 ± 0.054, respectively. The IRF reporter in assay [2] (agonist: 3'3'-cGAMP 10 ug/mL) turned out to be 0.989 ± 0.045; in assay [2] (agonist: LPS 0.1 ug/mL), 1.09 ± 0.26; in assay [2] (agonist: MPLA […]), 1.12 ± 0.43. Also, the viability score in assay [3] was 0.994 (active).
For the compound `O=C(NCC1CN(c2ccc(N3CCOCC3=O)cc2)C(=O)O1)c1ccc(Cl)s1` (stereo not drawn), the NF-kB reporter in assay [1] (setting [4]) stood at 1.36 ± 0.18; in assay [1] (agonist: LPS 0.1 ug/mL), 1.09 ± 0.41; in assay [1] (agonist: MPLA […]), 0.984 ± 0.063. Besides, the values for the IRF reporter in assay [2] (agonist: 3'3'-cGAMP 10 ug/mL), in assay [2] (agonist: LPS 0.1 ug/mL) and in assay [2] (agonist: MPLA […]) were 0.898 ± 0.031, 1.21 ± 0.43 and 1.03 ± 0.08, respectively. The viability score in assay [3] is 1 (active).
For the compound `CCCOc1ccc(C(=O)OCCN(CC)CC)cc1N.Cl`, the NF-kB reporter in assay [1] (setting [4]) is 0.857 ± 0.14; in assay [1] (agonist: LPS 0.1 ug/mL), 1.03 ± 0.1; in assay [1] (agonist: MPLA […]), 0.928 ± 0.077. Besides, the IRF reporter worked out at 1.01 ± 0.044 in assay [2] (agonist: 3'3'-cGAMP 10 ug/mL), 1.2 ± 0.19 in assay [2] (agonist: LPS 0.1 ug/mL) and 1.44 ± 0.15 in assay [2] (agonist: MPLA […]). In assay [3], the viability score is 1 (active).
With `OCCN(CCO)CC(O)Cn1c2ccc(Br)cc2c2cc(Br)ccc21` (stereo not drawn), the NF-kB reporter turned out to be 0.301 ± 0.024 in assay [1] (setting [4]), 0.484 ± 0.035 in assay [1] (agonist: LPS 0.1 ug/mL) and 0.617 ± 0.06 in assay [1] (agonist: MPLA […]). In addition, the IRF reporter in assay [2] (agonist: 3'3'-cGAMP 10 ug/mL) worked out at 0.742 ± 0.024; in assay [2] (agonist: LPS 0.1 ug/mL) it was 1.42 ± 0.24; in assay [2] (agonist: MPLA […]) it was 1.35 ± 0.15. For the same compound, the viability score in assay [3] was 0.94 (active).

The record behind these values is the supplement of paper PMC10646978.
